# Measured values: PubChem BioAssay (NCI)
# The panel holds about 83,000 compounds, 20% with a hit somewhere; the sample as a whole holds those more often.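 The endpoint reported here, percent growth, reads 100 for growth as untreated, 0 for no net growth and -100 for all cells dead.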 Unmarked numbers belong to inactive results. The source made the active and inactive calls. Rule for the calls: active = growth percent below 10; inactive = the rest.
# Tests used:
# Experiment in all cases: NCI-60 one-dose screen, 48 h (100 = growth as untreated, 0 = no growth, -100 = all killed)
# Settings in all cases: 10 µM unless noted
# [1] = test system: SR leukemia
# [2] = test system: OVCAR-8 ovarian
# [3] = test system: OVCAR-5 ovarian
# [4] = test system: OVCAR-4 ovarian
# [5] = test system: SK-OV-3 ovarian
# [6] = test system: IGROV1 ovarian
# [7] = test system: OVCAR-3 ovarian
# [8] = test system: NCI/ADR-RES ovarian
# [9] = test system: HS 578T breast
SMILES,growth [1],growth [2],growth [3],growth [4],growth [5],growth [6],growth [7],growth [8],growth [9]
CCCCCCCSc1ncnc2[nH]ncc12,79.3%,86.9%,92%,96.7%,101%,81.7%,79.9%,84.6%,–
C[C@]12CCC(=O)C=C1CCC1C2[C@@H](O)C[C@@]2(C)C1CC[C@]2(O)C(=O)COC(=O)CCC(=O)O (stereo partly drawn),105%,95.6%,99.4%,102%,89%,93.6%,123%,95.7%,–
O=C1NCCc2c1noc2-c1ccccc1,103%,109%,103%,114%,91.3%,99.5%,113%,98.6%,111%
C(=C1c2ccccc2-c2ccccc21)c1ccncc1,9.55% (active),64.1%,81%,57.1%,75.5%,44.9%,5.44% (active),4.8% (active),49.5%
CN1CCN(CCCCCN=c2cc3c(=O)n(CCCCCN4CCN(C)CC4)c(=O)c4c(NCCCCCN5CCN(C)CC5)cc5c(O)n(CCCCCN6CCN(C)CC6)c(=O)c2c5c4-3)CC1,1.43% (active),12.6%,-9.79% (active),–,-29.6% (active),-0.0469% (active),3.82% (active),110%,-2.4% (active)
O=C(CC1Sc2ccccc2NC1=O)NNc1cccc(Cl)c1Cl (stereo not drawn),61%,82.7%,80.6%,88.1%,70.2%,82.1%,81.7%,96.7%,–
O=C(O)C1C(c2ccccc2)c2ccccc2C(O)C1CO (stereo not drawn),99.6%,103%,101%,108%,94.9%,–,134%,109%,–
CCCn1c(N)c(C(=O)CNc2ccc(I)cc2)c(=O)[nH]c1=O,139%,49.5%,137%,74.4%,56%,–,64.9%,77.1%,44.3%
O=C1OC(Oc2ccccc2)(c2ccccc2)c2ccccc21 (stereo not drawn),79.1%,102%,99.6%,–,106%,107%,97%,100%,101%
CC1CC=CCC1C1OCC(C)(C)CO1 (stereo not drawn),96.4%,98.6%,104%,108%,110%,101%,109%,108%,–
COc1ccc(C2CC(c3ccc4c(c3)OCO4)=NN2C=O)cc1 (stereo not drawn),100%,106%,110%,92.8%,108%,127%,128%,103%,–
O=c1c2c(=NCCCN3CCCC3)cc3c(=O)n(CCCN4CCCC4)c(=O)c4c(NCCCN5CCCC5)cc(c(O)n1CCCN1CCCC1)c2c4-3,3.03% (active),5.37% (active),-0.86% (active),–,-6.65% (active),-30.3% (active),-21.8% (active),51.1%,-16.5% (active)
O=C(Oc1ccccc1)C(Br)C(Br)c1ccccc1 (stereo not drawn),-23.6% (active),103%,102%,–,114%,–,-47% (active),113%,85.9%
Nc1nc2c(nnn2Cc2ccc(Cl)c(Cl)c2)c(=O)[nH]1,92%,98.5%,95.5%,112%,97.4%,100%,106%,105%,–
CC[C@@H](C)/C=C(C)/C=C/C(=O)c1c(O)c(-c2ccc(O)cc2)cn(OC2CC(=O)CCC(C)OC(=O)CC2O)c1=O (stereo partly drawn),7.95% (active),17.5%,53.8%,–,–,4.73% (active),18.7%,5.21% (active),35.1%
O=C(c1ccccc1)c1ccc(Oc2ccc([N+](=O)[O-])cc2[N+](=O)[O-])cc1,14.6%,41.5%,59.9%,28.5%,99.9%,–,48.7%,4.04% (active),90.7%
CN(C)CCC(=O)Nc1ccc(-n2cc(-c3cccc(NC(=S)Nc4cccc(-c5cn(-c6ccc(NC(=O)CCN(C)C)cc6)nn5)c4)c3)nn2)cc1,25.9%,97.3%,113%,–,115%,85.5%,94.6%,113%,137%

SMILES,growth [1],growth [2],growth [3],growth [4],growth [5],growth [6],growth [7],growth [8],growth [9]
COc1cccc(C=Nc2cc(C(C)C)c(O)cc2C)c1O,113%,98.8%,101%,101%,89.2%,111%,100%,104%,–
CNc1nc(NC2CCCC2)nc(Sc2ccc(OC)cc2)n1,-0.593% [100 µM] (active),20.2% [100 µM],59.5% [100 µM],36.9% [100 µM],74.9% [100 µM],45.9% [100 µM],-25.5% [100 µM] (active),11.9% [100 µM],–
Cc1ccc(-c2cc(-c3ccccc3)n(-c3ccccc3)n2)cc1,72.3%,105%,95.8%,85.3%,105%,–,103%,101%,–
Cc1cc2ccccn2c1C(=O)c1ccc(C(=O)c2ccccc2)cc1,-3.06% (active),87.9%,87.8%,81.4%,111%,–,96%,72%,86%
CN(C)CCCN=c1cc2c(=O)n(CCCN(C)C)c(=O)c3c(NCCCN(C)C)cc4c(O)n(CCCN(C)C)c(=O)c1c4c3-2,6.3% (active),5.35% (active),0.732% (active),–,-4.23% (active),-24.6% (active),-39.1% (active),52.2%,-11.2% (active)
Cc1cc(-c2ccccc2)cc(C)n1,99.4%,106%,108%,99.7%,109%,102%,127%,110%,–
Cc1onc(-c2ccccc2Cl)c1C(=O)N[C@@H]1C(=O)N2[C@@H]1SC(C)(C)[C@@H]2C(=O)O,91.6%,106%,115%,110%,104%,101%,118%,109%,–
O=C(c1ccccc1)C(CN1CCCCC1)c1ccccc1 (stereo not drawn),-3.65% (active),15.6%,32.5%,39.7%,107%,–,14.9%,12.6%,–
COc1ccc2c3c(ccc2c1)C(=O)/C(=C\O)CC3,94.6%,97.4%,107%,100%,91.6%,111%,99.6%,96.3%,–
C=CCNC(=O)/C(=C/c1cccc([N+](=O)[O-])c1)NC(=O)c1ccccc1,207%,98.7%,101%,99.3%,99.9%,–,108%,106%,108%
COc1ccc(C(=O)/C=C/c2cccc(Nc3ccnc4cc(Cl)ccc34)c2)cc1,0.362% (active),10.2%,39.3%,-46% (active),64%,30.2%,23.9%,21.3%,–
Cc1[nH]cnc1/C=C1\SC(N2CCCCC2)=NC1=O,97.7%,105%,107%,–,108%,100%,124%,106%,120%
NC(=O)NC1(C(=O)O)CCCC1,91.8%,106%,98.5%,118%,109%,119%,115%,111%,–
CC[C@@H](C)/C=C(C)/C=C/C(O)=C1\C(=O)N[C@@H](Cc2ccc(OC(=O)[C@@](OC)(c3ccccc3)C(F)(F)F)cc2)C1=O,62.6%,103%,120%,–,112%,–,67.8%,49.6%,67.8%
COc1ccc(C2=NN(C(N)=S)C(c3ccc4c(c3)OCO4)C2)cc1 (stereo not drawn),4.75% (active),20.9%,75.1%,–,33.8%,-22% (active),-21.5% (active),5.5% (active),-13% (active)
CC(C)=CCCC(C)c1ccc(C)c2c1OCN(CC1CCNCC1)C2 (stereo not drawn),-8.52% (active),75.3%,81.1%,91.7%,87%,–,77.2%,83.5%,64.3%
Cc1cc(C)nc(NS(=O)(=O)c2ccc(Nc3nc4nc(SCc5ccccc5)nc(-c5ccc(O)cc5)c4c(=O)[nH]3)cc2)n1,85.7%,97%,96.2%,104%,94.9%,–,120%,97.3%,103%
